# Only some compounds are listed: those with a hit (about 3.4% of all), similar ones and a draw of the others.
# miR-122 sensor = blocks miR-122 activity in Huh7 sensor cells. Huh7 miR-122 Renilla luciferase sensor, 48 h; neutral wells = 0, positive control = 100. activation (reporter increase), % at 12.5 µM. actives 0.3% (n = 340,000). AID 602342;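 active means mean replicate activation score at least 90 and every replicate individually at or above 90; inconclusive means only one of the two criteria met; inactive means neither criterion met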;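 further: higher luciferase means less miR-122 activity so hits act as miR-122 inhibitors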
# esBAF inh = SWI/SNF esBAF complex inhibition. actives 2% (n = 350,000). AID 602393. mouse ES cells, Bmi1-luciferase knock-in reporter, 24 h; 100% = twice the neutral-well signal. reporter increase, % at 12.5 µM; in the data active means activation above about 40%; inconclusive means no clear call, values can overlap the other calls;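 further: a rise in the Bmi1 reporter signal indicates esBAF inhibition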
# HIV Env fusion = HIV envelope-mediated fusion inhibition; HeLa-JRFL Env/CEM21 cell fusion, luciferase; inhibition, % at 12.3 µM; actives 1.1% (n = 360,000); AID 651610;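 active means mean replicate inhibition score of at least 50 and every replicate individually at or above 50; inconclusive means only one of the two criteria met; inactive means mean below 50 and not all replicates reaching 50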
# MITF TRPM1 HTS = MITF TRPM1 promoter activation in melanoma cells; SK-MEL-5 TRPM1-promoter luciferase, 24 h; % of positive control, neutral wells = 0; activation, % at 12.5 µM; actives 0.75% (n = 300,000);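 active means mean activation of at least 80% with every replicate also reaching 80%; inconclusive means mean reaches 80% but some replicate falls short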
# Wnt act = activators of Wnt/beta-catenin signaling | activation, % at 9.35 µM | actives 1.2% (n = 300,000) | Wnt/beta-catenin reporter cell assay, activator, plate reader; in the data active means activation above about 30%, passing the limit was not always enough; inconclusive means no clear call, values can overlap the other calls
# Hits are given with their value; i = inactive; ? = inconclusive; nt = not tested or not shown; [ ] = another dose, or the depositor's remark.
SMILES,miR-122 sensor,esBAF inh,HIV Env fusion,MITF TRPM1 HTS,Wnt act
C[C@H](CO)N1C[C@H](C)[C@H](CN(C)S(=O)(=O)c2ccc(Cl)cc2)Oc2ccc(NC(=O)Nc3ccc(C(F)(F)F)cc3)cc2CC1=O,94[16.7 µM],i,i,nt,nt
CC(C)(C)OC(=O)NCCCCCc1cn(CC(=O)NCCCCCCCCCCC(=O)N2CCN(C(=O)OC(C)(C)C)CC2)nn1,nt,i,57,i,i
CCCNC(=O)c1oc2ccc3c(c2c1C)C=CC(C)(C)O3,nt,56,i,105,38
C[C@@H]1CN([C@H](C)CO)C(=O)c2cccc(NS(=O)(=O)c3cccs3)c2O[C@@H]1CN(C)Cc1ccc(Cl)c(Cl)c1,i,i,89.7[16.7 µM],nt,nt
Cc1ccccc1CNC(=O)Nc1ccc(Cl)cc1,i,60.9,i,i,i
O=C(Nc1cccc(-c2ccc(N3CCCCC3)nn2)c1)C(F)(F)F,i,i,68,i,i
Oc1c(C=Nc2ccc(Cl)cn2)sc2ccccc12,nt,nt,i,i,46
CCCNC(=O)C[C@H]1CC[C@H]2[C@@H](COc3ccc(NC(=O)COC)cc3C(=O)N2C)O1,i,i,i,nt,nt
Cc1ccc(S(=O)(=O)N2C[C@H]3[C@H]4C(=O)N(c5ccccc5)C(=O)[C@H]4CC(=O)[C@H]3[C@@H]2c2ccc(Cl)cc2)cc1,i,i,nt,nt,i
Cc1ccc2nc(-c3cccc(N)c3)oc2c1,nt,nt,nt,i,i
O=C(C[C@@H]1C[C@H]2c3cc(NS(=O)(=O)c4ccc(F)cc4)ccc3O[C@H]2[C@H](CO)O1)NCc1ccc(-c2ccccc2)cc1,111.0[16.7 µM],i,i,nt,nt
COc1cccc(NC(=O)c2cc3ccccc3cc2OC)c1,i,49.8,i,nt,48.6
O=c1[nH]c(=O)n([C@H]2C[C@H](O)[C@@H](CO)O2)cc1Br,i,i,nt,i,46.5
Cc1ccc(SCc2[nH]nc3c2C2(CCSCC2)C(C#N)=C(N)O3)cc1,i,i,nt,i,nt
CCCCNC(=O)C1(C)CCCCN1C(=O)c1cccs1 (centres undefined),i,i,i,nt,39
CCCCNC(=O)C1(C)CCCCN1C(=O)c1c(C)noc1C (centres undefined),i,i,i,nt,33
CO[C@H]1CN(C)C(=O)c2ccc(NS(=O)(=O)c3ccc(C)cc3)cc2OC[C@H](C)N(C(=O)NC(C)C)C[C@H]1C,i,i,nt,nt,nt
COc1ccccc1CN1C(=O)CN(C2CCCCCC2)C(=O)C1c1ccc(F)cc1 (centres undefined),nt,i,81.7,i,nt
COc1ccc2[nH]c(=O)c(CN(Cc3ccco3)C(c3nnnn3Cc3ccccc3)C(C)C)cc2c1 (centres undefined),i,i,54,nt,nt
C[C@H]1CN([C@@H](C)CO)C(=O)CCCn2cc(nn2)CO[C@@H]1CN(C)Cc1ccc(C(=O)Nc2ccccc2N)cc1,i,i,nt,nt,nt
COc1cccc(-c2nc(COc3ccc(Cl)cc3Cl)no2)c1,nt,i,i,nt,i
CC1CCN(C(=O)COC(=O)c2cccs2)CC1,i,65,i,i,i
O=C(C1CC1)n1cc(C(=S)N2CCOCC2)c2ccccc21,i,nt,nt,i,nt
FC(F)(F)c1ccccc1Cc1c(-c2cccc(Cl)c2)nc2ccc(Cl)cn12,i,56,i,nt,i
CCn1c(SCC(=O)c2ccc(O)c(O)c2)nnc1-c1ccccc1OC,i,i,nt,i,nt
SMILES,miR-122 sensor,esBAF inh,HIV Env fusion,MITF TRPM1 HTS,Wnt act
O=[N+]([O-])c1ccccc1N/N=C/c1cccc(O)c1O,i,i,i,i,i
CC(=O)C1=C(C)N(Cc2ccc(F)cc2)C(=S)NC1c1cccc(Cl)c1 (centres undefined),nt,nt,i,nt,i
O=C(N[C@H]1CC[C@H](CCn2cc(-c3ccccc3)nn2)O[C@H]1CO)c1ccccc1F,nt,i,i,nt,nt
COc1cc(-c2nnc(-c3cccs3)o2)cc(OC)c1OC,i,i,nt,i,nt
C[C@H](CO)N1C[C@H](C)[C@H](CN(C)C)Oc2cc(-c3cccnc3)ccc2S1(=O)=O,i,i,i,nt,nt
CCCC(=O)Nc1ccc2c(c1)OC[C@@H](C)N(C(=O)CC1CC1)C[C@@H](C)[C@H](OC)CN(C)C2=O,i,i,i,nt,nt
CO[C@H]1CN(C)C(=O)c2cc(NC(=O)Nc3cc(F)ccc3F)ccc2OC[C@H](C)N(C(=O)c2cnccn2)C[C@@H]1C,nt,i,nt,nt,nt
Cc1nc2cc3c(cc2c(C)c1C(=O)OC(C)C)OCO3,i,46,i,i,i
COC(=O)c1cc2c(c3c4cc(OC)ccc4n(S(=O)(=O)c4ccccc4)c13)C(=O)N(Cc1ccc(C(F)(F)F)cc1)C2,nt,nt,95.7,nt,i
CCCN(C)C[C@H]1Oc2ncc(-c3cccnc3)cc2C(=O)N([C@H](C)CO)C[C@H]1C,i,i,i,nt,nt
O=c1cc(CN2CCOCC2)c2ccccc2o1,i,i,i,nt,i
CCCCc1c(C)c2ccc(OCC(C)=O)cc2oc1=O,i,63,nt,i,i
CCNC(=O)C[C@H]1CC[C@@H]2[C@@H](COc3ccc(NC(=O)c4cscn4)cc3C(=O)N2C)O1,i,i,i,nt,nt
Cc1nn(-c2ccccc2C(=O)O)c(=O)c2ccccc12,i,i,i,i,i
